# Source: article PMC11062922 (Nature Chemical Biology, 2023)
# Where two headings read alike, the source gives them in different places.
# Tests used:
# AAK1 = test system: AAK1; design: species or system human, MV4-11 + K-562 + COLO205 + SK-N-BE2 + OVCAR-8; details: read-out: apparent Kd, n = 1
# BMP2K = test system: BMP2K; design: species or system human, MV4-11 + K-562 + COLO205 + SK-N-BE2 + OVCAR-8; details: read-out: apparent Kd, n = 1
# CSNK2A1;CSNK2A3 = test system: CSNK2A1;CSNK2A3; design: species or system human, MV4-11 + K-562 + COLO205 + SK-N-BE2 + OVCAR-8; details: read-out: apparent Kd, compound concentrations: 100 nM and 1000 nM (sheet 'Samples'), n = 1
# CSNK2A2 = test system: CSNK2A2; design: species or system human, MV4-11 + K-562 + COLO205 + SK-N-BE2 + OVCAR-8; details: read-out: apparent Kd, compound concentrations: 100 nM and 1000 nM (sheet 'Samples'), n = 1
# Q6ZSR9 = Q6ZSR9 (human, UniProt Q6ZSR9); design: species or system MV4-11 + K-562 + COLO205 + SK-N-BE2 + OVCAR-8; details: read-out: apparent Kd, n = 1
# Chain of Q6ZSR9 (Q6ZSR9 whole entry, looked up): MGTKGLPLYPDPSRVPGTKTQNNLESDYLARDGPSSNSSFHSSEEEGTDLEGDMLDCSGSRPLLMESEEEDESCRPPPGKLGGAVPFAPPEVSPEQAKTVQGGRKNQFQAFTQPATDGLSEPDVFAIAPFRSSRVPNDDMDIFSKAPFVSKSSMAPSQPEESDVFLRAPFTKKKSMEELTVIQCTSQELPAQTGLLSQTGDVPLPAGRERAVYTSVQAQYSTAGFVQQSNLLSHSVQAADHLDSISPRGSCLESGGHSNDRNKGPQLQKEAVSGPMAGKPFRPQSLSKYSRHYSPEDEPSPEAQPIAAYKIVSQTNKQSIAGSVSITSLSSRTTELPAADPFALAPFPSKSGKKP
# GAK = test system: GAK; design: species or system human, MV4-11 + K-562 + COLO205 + SK-N-BE2 + OVCAR-8; details: read-out: apparent Kd, compound concentrations: 100 nM and 1000 nM (sheet 'Samples'), n = 1
# GSK3A = test system: GSK3A; design: species or system human, MV4-11 + K-562 + COLO205 + SK-N-BE2 + OVCAR-8; details: read-out: apparent Kd, n = 1
# GSK3B = test system: GSK3B; design: species or system human, MV4-11 + K-562 + COLO205 + SK-N-BE2 + OVCAR-8; details: read-out: apparent Kd, compound concentrations: 100 nM and 1000 nM (sheet 'Samples'), n = 1
# MELK = test system: MELK; design: species or system human, MV4-11 + K-562 + COLO205 + SK-N-BE2 + OVCAR-8; details: read-out: apparent Kd, n = 1
# NUAK1 = test system: NUAK1; design: species or system human, MV4-11 + K-562 + COLO205 + SK-N-BE2 + OVCAR-8; details: read-out: apparent Kd, n = 1
# PAK4 = test system: PAK4; design: species or system human, MV4-11 + K-562 + COLO205 + SK-N-BE2 + OVCAR-8; details: read-out: apparent Kd, n = 1
# RET = test system: RET; design: species or system human, MV4-11 + K-562 + COLO205 + SK-N-BE2 + OVCAR-8; details: read-out: apparent Kd; compound concentrations: 100 nM and 1000 nM (sheet 'Samples'), CATDS: 3.2863733799292097E-2; n = 1
# CLK1 = test system: CLK1; design: species or system human, MV4-11 + K-562 + COLO205 + SK-N-BE2 + OVCAR-8; details: read-out: apparent Kd, n = 1
# PRKAG1 = test system: PRKAG1; design: species or system human, MV4-11 + K-562 + COLO205 + SK-N-BE2 + OVCAR-8; details: read-out: apparent Kd, compound concentrations: 100 nM and 1000 nM (sheet 'Samples'), n = 1
# CLK4 = test system: CLK4; design: species or system human, MV4-11 + K-562 + COLO205 + SK-N-BE2 + OVCAR-8; details: read-out: apparent Kd; compound concentrations:100 nM and 1000 nM (sheet 'Samples'); n = 1
# FLT4 = test system: FLT4; design: species or system human, MV4-11 + K-562 + COLO205 + SK-N-BE2 + OVCAR-8; details: read-out: apparent Kd, n = 1
# SIK2 = test system: SIK2; design: species or system human, MV4-11 + K-562 + COLO205 + SK-N-BE2 + OVCAR-8; details: read-out: apparent Kd; compound concentrations:100 nM and 1000 nM (sheet 'Samples'); n = 1
# PKN1 = test system: PKN1; design: species or system human, MV4-11 + K-562 + COLO205 + SK-N-BE2 + OVCAR-8; details: read-out: apparent Kd; compound concentrations:100 nM and 1000 nM (sheet 'Samples'); n = 1
# PKN3 = test system: PKN3; design: species or system human, MV4-11 + K-562 + COLO205 + SK-N-BE2 + OVCAR-8; details: read-out: apparent Kd; compound concentrations:100 nM and 1000 nM (sheet 'Samples'); n = 1
# [1] = compound concentrations:100 nM and 1000 nM (sheet 'Samples')
smiles,measurement,setting,value
NS(=O)(=O)c1ccc(N/N=C2\C(=O)Nc3ccc4ncccc4c32)cc1 [GW305178X],potency estimated from few doses,"AAK1; compound concentrations: 100 nM and 1000 nM (sheet 'Samples'), CATDS: 4.5052292202984998E-2",1340 nM
same,potency estimated from few doses,"BMP2K; compound concentrations: 100 nM and 1000 nM (sheet 'Samples'), CATDS: 4.3500032535549099E-2",1510 nM
same,potency estimated from few doses,CSNK2A1;CSNK2A3; CATDS: 3.8490357435000497E-2,2360 nM
same,potency estimated from few doses,CSNK2A2; CATDS: 4.2211322900730999E-2,1670 nM
same,potency estimated from few doses,"Q6ZSR9; compound concentrations: 100 nM and 1000 nM (sheet 'Samples'), CATDS: 4.4355829104281E-2",1410 nM
CN[C@H](C#Cc1c(F)ccc2c1/C(=C/c1[nH]ccc1OC)C(=O)N2)CO.Cl [RO0283049-001],potency estimated from few doses,"AAK1; compound concentrations: 100 nM and 1000 nM (sheet 'Samples'), CATDS: 2.8240152121160999E-2",574 nM
same,potency estimated from few doses,"BMP2K; compound concentrations: 100 nM and 1000 nM (sheet 'Samples'), CATDS: 7.2716114591836398E-2",79.8 nM
same,potency estimated from few doses,CSNK2A1;CSNK2A3; CATDS: 2.0504154829503698E-2,1690 nM
same,potency estimated from few doses,CSNK2A2; CATDS: 2.5963864867474401E-2,730 nM
same,potency estimated from few doses,GAK; CATDS: 2.5381960568832601E-2,781 nM
same,potency estimated from few doses,"GSK3A; compound concentrations: 100 nM and 1000 nM (sheet 'Samples'), CATDS: 5.21732936396841E-2",145 nM
same,potency estimated from few doses,GSK3B; CATDS: 5.3689374792110299E-2,137 nM
same,potency estimated from few doses,"MELK; compound concentrations: 100 nM and 1000 nM (sheet 'Samples'), CATDS: 2.5364281194585201E-2",783 nM
same,potency estimated from few doses,"NUAK1; compound concentrations: 100 nM and 1000 nM (sheet 'Samples'), CATDS: 5.6502774837069003E-2",125 nM
same,potency estimated from few doses,"PAK4; compound concentrations: 100 nM and 1000 nM (sheet 'Samples'), CATDS: 2.6532527955357901E-2",685 nM
same,potency estimated from few doses,"Q6ZSR9; compound concentrations: 100 nM and 1000 nM (sheet 'Samples'), CATDS: 2.6998984012354399E-2",651 nM
same,potency estimated from few doses,RET,389 nM
Cn1cc(C2=C(c3ccc(OC[C@@H](O)CO)cc3)C(=O)NC2=O)c2ccccc21 [RO3208546-000],potency estimated from few doses,"AAK1; compound concentrations: 100 nM and 1000 nM (sheet 'Samples'), CATDS: 3.6946772477140302E-2",1320 nM
same,potency estimated from few doses,"CLK1; compound concentrations: 100 nM and 1000 nM (sheet 'Samples'), CATDS: 3.5256752059163503E-2",1510 nM
same,potency estimated from few doses,GAK; CATDS: 4.3278259075416499E-2,885 nM
same,potency estimated from few doses,"GSK3A; compound concentrations: 100 nM and 1000 nM (sheet 'Samples'), CATDS: 5.7986352312034098E-2",489 nM
same,potency estimated from few doses,GSK3B; CATDS: 4.5953894166210499E-2,774 nM
same,potency estimated from few doses,PRKAG1; CATDS: 4.3402383935848998E-2,879 nM
same,potency estimated from few doses,"Q6ZSR9; compound concentrations: 100 nM and 1000 nM (sheet 'Samples'), CATDS: 3.3781584093652402E-2",1720 nM
CC(C)N1CC(=O)N(C)c2cnc(Nc3cccc(S(=O)(=O)CCN4CCOCC4)c3)nc21 [BI00009348],potency estimated from few doses,"AAK1; compound concentrations: 100 nM and 1000 nM (sheet 'Samples'), CATDS: 7.4673370536537498E-2",662 nM
same,potency estimated from few doses,"BMP2K; compound concentrations: 100 nM and 1000 nM (sheet 'Samples'), CATDS: 7.1051362969771797E-2",736 nM
same,potency estimated from few doses,GSK3B; CATDS: 6.9045357407431895E-2,783 nM
same,potency estimated from few doses,"NUAK1; compound concentrations: 100 nM and 1000 nM (sheet 'Samples'), CATDS: 5.8980010573034099E-2",1140 nM
same,potency estimated from few doses,"Q6ZSR9; compound concentrations: 100 nM and 1000 nM (sheet 'Samples'), CATDS: 6.16877896582032E-2",1020 nM
Cn1cc(C2=C(c3c(S(C)=O)n(C)c4ccccc34)C(=O)NC2=O)c2ccccc21 (stereo not drawn) [RO0317379-000],potency estimated from few doses,"AAK1; compound concentrations: 100 nM and 1000 nM (sheet 'Samples'), CATDS: 0.257155893587458",217 nM
same,potency estimated from few doses,"BMP2K; compound concentrations: 100 nM and 1000 nM (sheet 'Samples'), CATDS: 0.121414398934197",1050 nM
same,potency estimated from few doses,"Q6ZSR9; compound concentrations: 100 nM and 1000 nM (sheet 'Samples'), CATDS: 0.33733581248504402",142 nM
CN(C)C(=O)/C(C#N)=C/c1ccc(-c2nc3cnc4[nH]ccc4c3n2C2CCCCC2)o1 [FM-381],potency estimated from few doses,AAK1; [1],1820 nM
same,potency estimated from few doses,BMP2K; [1],1050 nM
same,potency estimated from few doses,NUAK1; [1],566 nM
same,potency estimated from few doses,Q6ZSR9; [1],1760 nM
O=C(Nc1n[nH]c2nc(-c3ccccc3O)ccc12)C1CC1 [SB-711880],potency estimated from few doses,AAK1; [1],713 nM
same,potency estimated from few doses,CLK4,1230 nM
same,potency estimated from few doses,FLT4; [1],1790 nM
same,potency estimated from few doses,MELK; [1],2380 nM
same,potency estimated from few doses,NUAK1; [1],1850 nM
same,potency estimated from few doses,PAK4; [1],357 nM
same,potency estimated from few doses,Q6ZSR9; [1],537 nM
same,potency estimated from few doses,SIK2,547 nM
COc1ccc(Nc2nccc(NCCNC(=O)Nc3cc(C)ccc3C)n2)cc1 [GSK1379899A],potency estimated from few doses,"AAK1; compound concentrations: 100 nM and 1000 nM (sheet 'Samples'), CATDS: 4.14189738717365E-2",1930 nM
same,potency estimated from few doses,GAK; CATDS: 4.9044286773088197E-2,1220 nM
same,potency estimated from few doses,"GSK3A; compound concentrations: 100 nM and 1000 nM (sheet 'Samples'), CATDS: 0.21656856359749399",102 nM
same,potency estimated from few doses,GSK3B; CATDS: 4.8399492982865999E-2,1260 nM
same,potency estimated from few doses,PRKAG1; CATDS: 5.18818459595803E-2,1070 nM
CN(C)c1ccc2c(c1)/C(=C/Nc1ccc(S(N)(=O)=O)cc1)C(=O)N2 [GW416469X],potency estimated from few doses,"AAK1; compound concentrations: 100 nM and 1000 nM (sheet 'Samples'), CATDS: 7.2948540677608101E-2",1640 nM
same,potency estimated from few doses,"BMP2K; compound concentrations: 100 nM and 1000 nM (sheet 'Samples'), CATDS: 7.3539976386738704E-2",1600 nM
same,potency estimated from few doses,CSNK2A2; CATDS: 7.0643002799247095E-2,1820 nM
same,potency estimated from few doses,"FLT4; compound concentrations: 100 nM and 1000 nM (sheet 'Samples'), CATDS: 7.3701429425290094E-2",1590 nM
same,potency estimated from few doses,"NUAK1; compound concentrations: 100 nM and 1000 nM (sheet 'Samples'), CATDS: 0.318304060181621",86.6 nM
COc1cc[nH]c1/C=C1\C(=O)Nc2ccc(F)c(I)c21 [RO0281567-000],potency estimated from few doses,"AAK1; compound concentrations: 100 nM and 1000 nM (sheet 'Samples'), CATDS: 0.16412118246726901",568 nM
same,potency estimated from few doses,"BMP2K; compound concentrations: 100 nM and 1000 nM (sheet 'Samples'), CATDS: 0.232255536891084",309 nM
same,potency estimated from few doses,"GSK3A; compound concentrations: 100 nM and 1000 nM (sheet 'Samples'), CATDS: 0.11117571470946799",1460 nM
same,potency estimated from few doses,"Q6ZSR9; compound concentrations: 100 nM and 1000 nM (sheet 'Samples'), CATDS: 0.16614751317759599",555 nM
CCn1c(-c2nonc2N)nc2cncc(C(=O)N3CC[C@H](N)C3)c21.Cl [SB-772077-B],potency estimated from few doses,AAK1; [1],1700 nM
same,potency estimated from few doses,GSK3A; [1],1100 nM
same,potency estimated from few doses,PKN1,484 nM
same,potency estimated from few doses,PKN3,1710 nM
same,potency estimated from few doses,Q6ZSR9; [1],1880 nM
Nc1nccc(-c2ccc3c(N)n[nH]c3c2)n1 [GSK1034945A],potency estimated from few doses,AAK1; [1],194 nM
same,potency estimated from few doses,BMP2K; [1],194 nM
same,potency estimated from few doses,CLK1; [1],35.4 nM
same,potency estimated from few doses,CLK4,25 nM
same,potency estimated from few doses,MELK; [1],828 nM
same,potency estimated from few doses,Q6ZSR9; [1],225 nM
